From article PMC11062922 (Nature Chemical Biology, 2023)
Like-named read-outs stand apart in the source and are kept apart here.

Experiments:
Parameters in all cases: species or system human, MV4-11 + K-562 + COLO205 + SK-N-BE2 + OVCAR-8
DYNC1LI1 = settings: read-out: apparent Kd, compound concentrations: 100 nM and 1000 nM (sheet 'Samples'), n = 1
GSK3A = settings: read-out: apparent Kd, compound concentrations: 100 nM and 1000 nM (sheet 'Samples'), n = 1
GSK3B = settings: read-out: apparent Kd, compound concentrations: 100 nM and 1000 nM (sheet 'Samples'), n = 1
IRAK4 = settings: read-out: apparent Kd; compound concentrations: 100 nM and 1000 nM (sheet 'Samples'), CATDS: 6.7100435979899897E-2; n = 1
MAP2K1 = settings: read-out: apparent Kd; compound concentrations: 100 nM and 1000 nM (sheet 'Samples'), CATDS: 6.4942175038997504E-2; n = 1
MAP3K2 = settings: read-out: apparent Kd; compound concentrations: 100 nM and 1000 nM (sheet 'Samples'), CATDS: 7.9900498504471701E-2; n = 1
STK3 = settings: read-out: apparent Kd; compound concentrations: 100 nM and 1000 nM (sheet 'Samples'), CATDS: 7.3483496844903004E-2; n = 1
STK4 = settings: read-out: apparent Kd; compound concentrations: 100 nM and 1000 nM (sheet 'Samples'), CATDS: 6.4981472702296803E-2; n = 1
TAOK1 = settings: read-out: apparent Kd; compound concentrations: 100 nM and 1000 nM (sheet 'Samples'), CATDS: 0.10465573180823801; n = 1
TAOK3 = settings: read-out: apparent Kd; compound concentrations: 100 nM and 1000 nM (sheet 'Samples'), CATDS: 8.7598902274653806E-2; n = 1
TNK2 = settings: read-out: apparent Kd, compound concentrations: 100 nM and 1000 nM (sheet 'Samples'), n = 1
TUBB6 = settings: read-out: apparent Kd; compound concentrations: 100 nM and 1000 nM (sheet 'Samples'), CATDS: 7.2898721054062393E-2; n = 1
WEE1 = settings: read-out: apparent Kd; compound concentrations: 100 nM and 1000 nM (sheet 'Samples'), CATDS: 6.8522632580167595E-2; n = 1
DJA1 = test system: T1, DJA1; settings: read-out: apparent Kd, compound concentrations: 100 nM and 1000 nM (sheet 'Samples'), n = 1
T1 construct: gene DNAJA1

MYLK3 = settings: read-out: apparent Kd; compound concentrations: 100 nM and 1000 nM (sheet 'Samples'), CATDS: 9.6792260241437694E-2; n = 1
PIK3CD = settings: read-out: apparent Kd, compound concentrations: 100 nM and 1000 nM (sheet 'Samples'), n = 1
PRKCD = settings: read-out: apparent Kd; compound concentrations: 100 nM and 1000 nM (sheet 'Samples'), CATDS: 9.5557824797396607E-2; n = 1
PRKCQ = settings: read-out: apparent Kd; compound concentrations: 100 nM and 1000 nM (sheet 'Samples'), CATDS: 0.104256233520078; n = 1
EGFR = settings: read-out: apparent Kd, compound concentrations: 100 nM and 1000 nM (sheet 'Samples'), n = 1
DDR1 = settings: read-out: apparent Kd, compound concentrations: 100 nM and 1000 nM (sheet 'Samples'), n = 1
MAPK11 = settings: read-out: apparent Kd; compound concentrations: 100 nM and 1000 nM (sheet 'Samples'), CATDS: 0.201173372459408; n = 1
MAPK14 = settings: read-out: apparent Kd; compound concentrations: 100 nM and 1000 nM (sheet 'Samples'), CATDS: 0.39757840601660499; n = 1
MAPKAPK2 = settings: read-out: apparent Kd, compound concentrations: 100 nM and 1000 nM (sheet 'Samples'), n = 1
PTK6 = settings: read-out: apparent Kd; compound concentrations: 100 nM and 1000 nM (sheet 'Samples'), CATDS: 0.387863257787184; n = 1
RET = settings: read-out: apparent Kd, compound concentrations: 100 nM and 1000 nM (sheet 'Samples'), n = 1
NNT = settings: read-out: apparent Kd; compound concentrations: 100 nM and 1000 nM (sheet 'Samples'), CATDS: 0.29413941723105502; n = 1
PDXK = settings: read-out: apparent Kd, compound concentrations: 100 nM and 1000 nM (sheet 'Samples'), n = 1
PIK3CB = settings: read-out: apparent Kd; compound concentrations: 100 nM and 1000 nM (sheet 'Samples'), CATDS: 0.79841434313068305; n = 1
GAK = settings: read-out: apparent Kd, compound concentrations: 100 nM and 1000 nM (sheet 'Samples'), n = 1
RIPK2 = settings: read-out: apparent Kd, compound concentrations: 100 nM and 1000 nM (sheet 'Samples'), n = 1
EPHA1 = settings: read-out: apparent Kd; compound concentrations: 100 nM and 1000 nM (sheet 'Samples'), CATDS: 8.4373240562764601E-2; n = 1
EPHB4 = settings: read-out: apparent Kd; compound concentrations: 100 nM and 1000 nM (sheet 'Samples'), CATDS: 9.3319537671251104E-2; n = 1
PIK3CA = settings: read-out: apparent Kd; compound concentrations: 100 nM and 1000 nM (sheet 'Samples'), CATDS: 0.12114887477335; n = 1
PIK3CG = settings: read-out: apparent Kd; compound concentrations: 100 nM and 1000 nM (sheet 'Samples'), CATDS: 8.4802846120227496E-2; n = 1
RIPK3 = settings: read-out: apparent Kd; compound concentrations: 100 nM and 1000 nM (sheet 'Samples'), CATDS: 8.3491494498952795E-2; n = 1

Work on COc1ccc2c(c1)C(c1ccccc1Cl)=Nc1c(n[nH]c1C)N2 [RO0281498-000] yielded a potency estimated from few doses (DYNC1LI1; CATDS: 8.5515201932316404E-2) of 1210 nM, a potency estimated from few doses (GSK3A; CATDS: 8.5763522680639803E-2) of 1210 nM and a potency estimated from few doses (GSK3B; CATDS: 7.6779937662019099E-2) of 1500 nM. It also gave a potency estimated from few doses (IRAK4) of 2010 nM, a potency estimated from few doses (MAP2K1) of 2180 nM and a potency estimated from few doses (MAP3K2) of 1380 nM. The potency estimated from few doses (STK3) was 1640 nM, the potency estimated from few doses (STK4) was 2180 nM and the potency estimated from few doses (TAOK1) was 858 nM. It also gave a potency estimated from few doses (TAOK3) of 1160 nM, a potency estimated from few doses (TNK2; CATDS: 8.6765119114313102E-2) of 1180 nM and a potency estimated from few doses (TUBB6) of 1670 nM. The potency estimated from few doses (WEE1) was 1920 nM.

For Cn1cc(C2=C(c3cn(C)c4ccc(N)cc34)C(=O)NC2=O)c2ccccc21 [RO0317365-000], the potency estimated from few doses (DJA1; CATDS: 0.11913722870337901) was 1120 nM, the potency estimated from few doses (DYNC1LI1; CATDS: 9.8378875134037994E-2) was 1880 nM and the potency estimated from few doses (GSK3A; CATDS: 0.15388620061227101) was 637 nM. For the same compound, the potency estimated from few doses (GSK3B; CATDS: 0.158803622599584) was 598 nM, the potency estimated from few doses (MYLK3) was 1970 nM and the potency estimated from few doses (PIK3CD; CATDS: 0.44284718560289399) was 113 nM. The potency estimated from few doses (PRKCD) was 2060 nM and the potency estimated from few doses (PRKCQ) was 1580 nM.

Cl.c1ccc(Cn2ccc3cc(Nc4ncnc5ccccc45)ccc32)cc1 [GW275568A] was tested, and the potency estimated from few doses (EGFR; CATDS: 1) was 82.9 nM.

Work on Cc1ccc(NC(=O)c2ccnc(N3CCCC3)c2)cc1-c1ccc(C(=O)NCC2CC2)cc1 [GW769076X] yielded a potency estimated from few doses (DDR1; CATDS: 0.199850350995284) of 570 nM, a potency estimated from few doses (MAPK11) of 559 nM and a potency estimated from few doses (MAPK14) of 140 nM. For the same compound, the potency estimated from few doses (MAPKAPK2; CATDS: 0.28488469813325601) was 250 nM.

COc1cc(N2CCN(C)CC2)ccc1Nc1ncc2c(n1)N(C)c1ccccc1C(=O)N2 [XMD8-87] showed a potency estimated from few doses (DJA1; CATDS: 0.207840847551445) of 1710 nM, a potency estimated from few doses (PTK6) of 123 nM and a potency estimated from few doses (TNK2; CATDS: 0.62096450214514598) of 47.5 nM.

Nc1ccc(C#Cc2cncnc2Nc2ccc(OCc3cccc(F)c3)c(Cl)c2)cc1 [GW659893X] showed a potency estimated from few doses (EGFR; CATDS: 1) of 404 nM.

Compound Nc1ncnc2occ(-c3ccc(NC(=O)Nc4cc(C(F)(F)F)cc(C(F)(F)F)c4)cc3)c12 [GW795486X] has a potency estimated from few doses (DDR1; CATDS: 0.40154805135944899) of 1020 nM and a potency estimated from few doses (RET; CATDS: 0.66241044961877704) of 350 nM.

In the case of CCNC(=O)O[C@H]1CN[C@H](C#Cc2cc3ncnc(Nc4ccc(OCc5cccc(F)c5)c(Cl)c4)c3s2)C1 [GSK192082A], the potency estimated from few doses (EGFR; CATDS: 1) is reported as 177 nM.

For CC(C)c1[nH]nc2c1N=C(c1ccccc1Cl)c1cc([N+](=O)[O-])ccc1N2 [RO0274710-000], the potency estimated from few doses (DJA1; CATDS: 0.40583373860109201) was 864 nM, the potency estimated from few doses (NNT) was 1640 nM and the potency estimated from few doses (PDXK; CATDS: 0.31885839544215799) was 1370 nM.

For Cc1c(Cn2c3ccccc3n3c(=O)cc(N4CCOCC4)nc23)cccc1C(F)(F)F [GSK2306394A], the potency estimated from few doses (DJA1; CATDS: 0.30097601497631998) was 653 nM, the potency estimated from few doses (PDXK; CATDS: 0.22598902737403401) was 1920 nM and the potency estimated from few doses (PIK3CB) was 66.7 nM.

Work on C#Cc1cccc(Nc2ncnc3cc(OC)c(OC4CCN(C)CC4)cc23)c1 [BI00007366] yielded a potency estimated from few doses (EGFR; CATDS: 0.27319466125259201) of 1300 nM, a potency estimated from few doses (GAK; CATDS: 0.38094365160878402) of 634 nM and a potency estimated from few doses (RIPK2; CATDS: 0.36838569788984799) of 674 nM.

With COc1cc2ncnc(Nc3ccc(C)c(O)c3)c2cc1OC.Cl [GW410563A] the potency estimated from few doses (EGFR; CATDS: 0.29565759118255602) was 439 nM, the potency estimated from few doses (RET; CATDS: 0.33989373739411199) was 326 nM and the potency estimated from few doses (RIPK2; CATDS: 0.37374612171419203) was 272 nM.

In the case of COc1cc2ncnc(Nc3ccc(F)c(Cl)c3)c2cc1O[C@H]1CC[C@H](N)CC1 [BIBW3133BS], the potency estimated from few doses (EGFR; CATDS: 0.31081219561231099) is reported as 48.6 nM, the potency estimated from few doses (EPHA1) is reported as 670 nM and the potency estimated from few doses (EPHB4) is reported as 508 nM. It also gave a potency estimated from few doses (GAK; CATDS: 7.6130935509039099E-2) of 922 nM, a potency estimated from few doses (MAPKAPK2; CATDS: 6.9663188807488702E-2) of 1270 nM and a potency estimated from few doses (PIK3CA) of 273 nM. It also gave a potency estimated from few doses (PIK3CD; CATDS: 0.31843258690153697) of 46.8 nM, a potency estimated from few doses (PIK3CG) of 660 nM and a potency estimated from few doses (RIPK2; CATDS: 8.6500761240037902E-2) of 624 nM. The potency estimated from few doses (RIPK3) was 691 nM.
